# According to the supplement of paper PMC4466140:
# Tests used:
# Assay in all cases: SPOT peptide array binding signal intensity (averaged, normalized) (arbitrary units (background-subtracted, floor 0; scale differs between SH3 domains)); higher = stronger binding of the SH3 domain to the peptide
# [1] = biological target: CaNbp2
# Protocol: (§1)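 GST-tagged SH3 domains from S. cerevisiae (Sc), A. gossypii (Ag), C. albicans (Ca) and S. pombe (Sp) were incubated at 10 ug/ml overnight at 4 C on cellulose SPOT membranes carrying 292 synthetic 15-mer peptides mined from the S. cerevisiae proteome (cysteines replaced by serines). Binding was detected with anti-GST antibody, HRP secondary and chemiluminescence, quantified with Genespotter, and reported as normalized spot intensities averaged over biological replicates.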
# [2] = biological target: CaRvs167
# Protocol: as §1
# [3] = biological target: CaRvs167-3
# Protocol: as §1
# [4] = biological target: CaSho1
# Protocol: as §1
# [5] = biological target: CaSla1-D1-D2
# Protocol: as §1
# [6] = biological target: CaSla1-D3
# Protocol: as §1
# [7] = biological target: ScAbp1
# Protocol: as §1
# [8] = biological target: ScBbc1
# Protocol: as §1
# [9] = biological target: ScBem1-D1
# Protocol: as §1
# [10] = biological target: ScBzz1-D1
# Protocol: as §1
# [11] = biological target: ScBzz1-D2
# Protocol: as §1
# [12] = biological target: ScCyk3
# Protocol: as §1
# [13] = biological target: ScFus1
# Protocol: as §1
# [14] = biological target: ScHof1
# Protocol: as §1
# [15] = biological target: ScHse1
# Protocol: as §1
# [16] = biological target: ScLsb1
# Protocol: as §1
# [17] = biological target: ScLsb2
# Protocol: as §1
# [18] = biological target: ScLsb3
# Protocol: as §1
# [19] = biological target: ScLsb4
# Protocol: as §1
# [20] = biological target: ScMyo3
# Protocol: as §1
# [21] = biological target: ScMyo5
# Protocol: as §1
# [22] = biological target: ScNbp2
# Protocol: as §1
# [23] = biological target: ScPex13
# Protocol: as §1
# [24] = biological target: ScRvs167
# Protocol: as §1
# [25] = biological target: ScSho1
# Protocol: as §1
# [26] = biological target: ScSla1-D1-D2
# Protocol: as §1
# [27] = biological target: ScSla1-D3
# Protocol: as §1
# [28] = biological target: SpAbp1-D1
# Protocol: as §1
# [29] = biological target: SpBbc1
# Protocol: as §1
# [30] = biological target: SpBzz1-D1
# Protocol: as §1
# [31] = biological target: SpBzz1-D2
# Protocol: as §1
# [32] = biological target: SpCyk3
# Protocol: as §1
# [33] = biological target: SpHof1
# Protocol: as §1
# [34] = biological target: SpHof1-2
# Protocol: as §1
# [35] = biological target: SpHof1-3
# Protocol: as §1
# [36] = biological target: SpHse1
# Protocol: as §1
# [37] = biological target: SpLsb1
# Protocol: as §1
# [38] = biological target: SpLsb4
# Protocol: as §1
# [39] = biological target: SpMyo1
# Protocol: as §1
# [40] = biological target: SpNbp2
# Protocol: as §1
# [41] = biological target: SpPex13
# Protocol: as §1
# [42] = biological target: SpRvs167
# Protocol: as §1
# [43] = biological target: SpSla1-D1-D2
# Protocol: as §1
# [44] = biological target: SpSla1-D3
# Protocol: as §1
# [45] = biological target: AgAbp1
# Protocol: as §1
# [46] = biological target: AgBbc1
# Protocol: as §1
# [47] = biological target: AgBem1-D1
# Protocol: as §1
# [48] = biological target: AgBzz1-D1
# Protocol: as §1
# [49] = biological target: AgBzz1-D2
# Protocol: as §1
# [50] = biological target: AgCyk3
# Protocol: as §1
# [51] = biological target: AgFus1
# Protocol: as §1
# [52] = biological target: AgHof1
# Protocol: as §1
# [53] = biological target: AgHse1
# Protocol: as §1
# [54] = biological target: AgLsb1
# Protocol: as §1
# [55] = biological target: AgLsb4
# Protocol: as §1
# [56] = biological target: AgMyo5
# Protocol: as §1
# [57] = biological target: AgNbp2
# Protocol: as §1
# [58] = biological target: AgRvs167
# Protocol: as §1
# [59] = biological target: AgSho1
# Protocol: as §1
# [60] = biological target: AgSla1-D1-D2
# Protocol: as §1
# [61] = biological target: AgSla1-D3
# Protocol: as §1
# [62] = biological target: CaAbp1-D1
# Protocol: as §1
# [63] = biological target: CaAbp1-D2
# Protocol: as §1
# [64] = biological target: CaBbc1
# Protocol: as §1
# [65] = biological target: CaBem1-D1
# Protocol: as §1
# [66] = biological target: CaBzz1-D1
# Protocol: as §1
# [67] = biological target: CaBzz1-D2
# Protocol: as §1
# [68] = biological target: CaCyk3
# Protocol: as §1
# [69] = biological target: CaFus1
# Protocol: as §1
# [70] = biological target: CaHof1
# Protocol: as §1
# [71] = biological target: CaHse1
# Protocol: as §1
# [72] = biological target: CaLsb1
# Protocol: as §1
# [73] = biological target: CaLsb4
# Protocol: as §1
# [74] = biological target: CaMyo5
# Protocol: as §1
binder,measurement,setting,value
RSKRLFPVRPMATAH,SPOT peptide array binding signal intensity,[1],366
same,SPOT peptide array binding signal intensity,[2],27.8
same,SPOT peptide array binding signal intensity,[3],93.5
same,SPOT peptide array binding signal intensity,[4],544
same,SPOT peptide array binding signal intensity,[5],95
same,SPOT peptide array binding signal intensity,[6],22
same,SPOT peptide array binding signal intensity,[7],4
same,SPOT peptide array binding signal intensity,[8],10
same,SPOT peptide array binding signal intensity,[9],5
same,SPOT peptide array binding signal intensity,[10],1.5
same,SPOT peptide array binding signal intensity,[11],2
same,SPOT peptide array binding signal intensity,[12],216
same,SPOT peptide array binding signal intensity,[13],255
same,SPOT peptide array binding signal intensity,[14],1
same,SPOT peptide array binding signal intensity,[15],998
same,SPOT peptide array binding signal intensity,[16],14.5
same,SPOT peptide array binding signal intensity,[17],≤ 0
same,SPOT peptide array binding signal intensity,[18],1050
same,SPOT peptide array binding signal intensity,[19],32.5
same,SPOT peptide array binding signal intensity,[20],5.5
same,SPOT peptide array binding signal intensity,[21],3
same,SPOT peptide array binding signal intensity,[22],384
same,SPOT peptide array binding signal intensity,[23],3.5
same,SPOT peptide array binding signal intensity,[24],256
same,SPOT peptide array binding signal intensity,[25],661
same,SPOT peptide array binding signal intensity,[26],212
same,SPOT peptide array binding signal intensity,[27],34
same,SPOT peptide array binding signal intensity,[28],118
same,SPOT peptide array binding signal intensity,[29],≤ 0
same,SPOT peptide array binding signal intensity,[30],142
same,SPOT peptide array binding signal intensity,[31],0.5
same,SPOT peptide array binding signal intensity,[32],5.5
same,SPOT peptide array binding signal intensity,[33],99.2
same,SPOT peptide array binding signal intensity,[34],5.5
same,SPOT peptide array binding signal intensity,[35],550
same,SPOT peptide array binding signal intensity,[36],350
same,SPOT peptide array binding signal intensity,[37],3
same,SPOT peptide array binding signal intensity,[38],624
same,SPOT peptide array binding signal intensity,[39],1
same,SPOT peptide array binding signal intensity,[40],235
same,SPOT peptide array binding signal intensity,[41],11
same,SPOT peptide array binding signal intensity,[42],52.2
same,SPOT peptide array binding signal intensity,[43],1
same,SPOT peptide array binding signal intensity,[44],13
RRLRDKYKLPIVDAD,SPOT peptide array binding signal intensity,[45],38
same,SPOT peptide array binding signal intensity,[46],20.8
same,SPOT peptide array binding signal intensity,[47],52
same,SPOT peptide array binding signal intensity,[48],32
same,SPOT peptide array binding signal intensity,[49],61.5
same,SPOT peptide array binding signal intensity,[50],1
same,SPOT peptide array binding signal intensity,[51],163
same,SPOT peptide array binding signal intensity,[52],17
same,SPOT peptide array binding signal intensity,[53],748
same,SPOT peptide array binding signal intensity,[54],6
same,SPOT peptide array binding signal intensity,[55],18
same,SPOT peptide array binding signal intensity,[56],0.75
same,SPOT peptide array binding signal intensity,[57],63
same,SPOT peptide array binding signal intensity,[58],3.33
same,SPOT peptide array binding signal intensity,[59],83
same,SPOT peptide array binding signal intensity,[60],299
same,SPOT peptide array binding signal intensity,[61],3
same,SPOT peptide array binding signal intensity,[62],311
same,SPOT peptide array binding signal intensity,[63],326
same,SPOT peptide array binding signal intensity,[64],13
same,SPOT peptide array binding signal intensity,[65],5.5
same,SPOT peptide array binding signal intensity,[66],180
same,SPOT peptide array binding signal intensity,[67],34.5
same,SPOT peptide array binding signal intensity,[68],3
same,SPOT peptide array binding signal intensity,[69],318
same,SPOT peptide array binding signal intensity,[70],0.5
same,SPOT peptide array binding signal intensity,[71],12.2
same,SPOT peptide array binding signal intensity,[72],1
same,SPOT peptide array binding signal intensity,[73],13
same,SPOT peptide array binding signal intensity,[74],1.5
same,SPOT peptide array binding signal intensity,[1],102
same,SPOT peptide array binding signal intensity,[2],5.5
same,SPOT peptide array binding signal intensity,[3],42.5
same,SPOT peptide array binding signal intensity,[4],241
same,SPOT peptide array binding signal intensity,[5],5
same,SPOT peptide array binding signal intensity,[6],1.75
same,SPOT peptide array binding signal intensity,[7],14.5
same,SPOT peptide array binding signal intensity,[8],8.5
same,SPOT peptide array binding signal intensity,[9],26
same,SPOT peptide array binding signal intensity,[10],18
same,SPOT peptide array binding signal intensity,[11],23
same,SPOT peptide array binding signal intensity,[12],22
same,SPOT peptide array binding signal intensity,[13],115
same,SPOT peptide array binding signal intensity,[14],1
same,SPOT peptide array binding signal intensity,[15],1110
same,SPOT peptide array binding signal intensity,[16],9
same,SPOT peptide array binding signal intensity,[17],7.5
same,SPOT peptide array binding signal intensity,[18],90
same,SPOT peptide array binding signal intensity,[19],8
same,SPOT peptide array binding signal intensity,[20],2.5
same,SPOT peptide array binding signal intensity,[21],1.5
same,SPOT peptide array binding signal intensity,[22],90
same,SPOT peptide array binding signal intensity,[23],0.5
same,SPOT peptide array binding signal intensity,[24],3.33
same,SPOT peptide array binding signal intensity,[25],411
same,SPOT peptide array binding signal intensity,[26],36.5
same,SPOT peptide array binding signal intensity,[27],13
same,SPOT peptide array binding signal intensity,[28],88.5
same,SPOT peptide array binding signal intensity,[29],0.75
same,SPOT peptide array binding signal intensity,[30],56
same,SPOT peptide array binding signal intensity,[31],0.5
same,SPOT peptide array binding signal intensity,[32],2.5
same,SPOT peptide array binding signal intensity,[33],54.5
same,SPOT peptide array binding signal intensity,[34],12
same,SPOT peptide array binding signal intensity,[35],318
same,SPOT peptide array binding signal intensity,[36],346
same,SPOT peptide array binding signal intensity,[37],49.2
same,SPOT peptide array binding signal intensity,[38],44
same,SPOT peptide array binding signal intensity,[39],1.25
same,SPOT peptide array binding signal intensity,[40],105
same,SPOT peptide array binding signal intensity,[41],9
same,SPOT peptide array binding signal intensity,[42],0.833
same,SPOT peptide array binding signal intensity,[43],3
same,SPOT peptide array binding signal intensity,[44],6
